# Sampled rows, rich in hits. Any-hit rate of the full collection: about 2%.
# TDP-43 yeast inh: TDP-43 toxicity inhibition in yeast; TDP-43 expressing yeast growth rescue, BacTiter-Glo, 24 h; Potency, µM (titrated, usually from 46.1 µM), hits mostly activators; actives 1.8% (n = 410,000); AID 652104; also: nearly all actives have a fitted effect of over 50% in size
#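 Luminescence from BacTiter-Glo reports growth of TDP-43-expressing yeast after 24 hr at 30 deg C with compound. Cells were raffinose-pregrown to mid-log, then seeded in galactose medium at OD600=0.02.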
# mIDH1 inhibitor: blocks human mutant IDH1 R132H enzyme | AID 602179 | O75874 | actives 0.093% (n = 390,000) | Potency, µM (top dose mostly 76.6 µM), hits mostly inhibitors | IDH1-R132H enzyme, NADPH consumption, diaphorase/resazurin fluorescence; also: nearly all actives have a fitted effect of over 65% in size
# Target sequence (O75874 whole entry R132H, stated change not applied): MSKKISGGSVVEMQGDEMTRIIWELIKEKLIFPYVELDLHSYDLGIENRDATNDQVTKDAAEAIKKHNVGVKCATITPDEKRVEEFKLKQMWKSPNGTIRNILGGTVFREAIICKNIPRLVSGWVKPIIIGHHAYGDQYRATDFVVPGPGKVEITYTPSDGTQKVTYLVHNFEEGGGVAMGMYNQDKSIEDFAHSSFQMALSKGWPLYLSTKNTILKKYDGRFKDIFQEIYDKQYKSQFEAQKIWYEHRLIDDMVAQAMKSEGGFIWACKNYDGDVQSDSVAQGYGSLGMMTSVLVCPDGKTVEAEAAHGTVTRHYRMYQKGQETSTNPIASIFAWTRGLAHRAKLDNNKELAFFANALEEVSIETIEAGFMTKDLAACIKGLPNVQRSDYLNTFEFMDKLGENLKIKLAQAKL
#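 IDH1-R132H (0.5 ug/mL) preincubated 30 min with compound, then NADPH (0.016 mM) and alpha-KG (2 mM) added; 80 min at RT, pH 7.5. Remaining NADPH coupled via diaphorase/resazurin to fluorescence (540/590 nm); concentration-response curves normalized to no-enzyme control.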
# aSyn yeast inh: inhibitors of alpha-synuclein toxicity in yeast | Yeast expressing alpha-synuclein, growth rescue, BacTiter-Glo, 24 h | Potency, µM (highest dose often 46.1 µM), usual class: activators | actives 0.14% (n = 370,000); also: nearly all actives have a fitted effect of over 65% in size
#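 Readout is rescue of growth in alpha-synuclein-expressing yeast, so inhibitors of toxicity appear as activators. Growth after 24 hr at 30 deg C in galactose medium is quantified by luminescence.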
# LDHA block: inhibitors of human lactate dehydrogenase A; purified LDHA, NADH/diaphorase-resazurin fluorescence; stronger effect = lower value; actives 0.15% (n = 480,000); AID 1347041; P00338; activity change, % (values are at about 110 or 230 µM); in the data active = activity change below about -30%; inconclusive = mostly about -25% to -30%
#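 Remaining NADH was detected by diaphorase (0.133 mg/mL) converting 37 µM resazurin to fluorescent resorufin, read at 0 and 20 minutes. The preceding 5-minute room-temperature reaction used 2 nM LDHA, 0.2 mM sodium pyruvate and 0.06 mM NADH at pH 7.4.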
# FUS yeast rescue: rescues growth of FUS-expressing yeast; S. cerevisiae FUS-expressing, growth rescue, OD600, 24 h; Potency, µM (titrated, usually from 76.6 µM), most hits filed as activators; actives 0.24% (n = 390,000); AID 1347120; also: nearly all actives have a fitted effect of over 55% in size
#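 Yeast FUS proteinopathy model; galactose-induced FUS (2%), starting OD 0.005. Cpds in dilution series, 24hr, 30C, 99% humidity. Abs 600 nm growth. Pos ctrl CP55940 (top 92uM final); neg ctrl DMSO.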
# Abeta rescue: compounds reversing amyloid beta toxicity in yeast; Potency, µM (doses to about 46.1 µM), hits mostly activators; actives 0.063% (n = 410,000); yeast expressing A-beta42, growth rescue, OD600, 48 h; response scale: 0% DMSO, 100% iron-clioquinol control; also: nearly all actives have a fitted effect of over 55% in size
#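 Yeast A-beta toxicity model in growth medium with pinned compounds, 48 h at 30 C; growth read as absorbance at 600 nm. Normalized to FeCl3/clioquinol equimolar mix (positive) and DMSO (negative).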
# Numbers stand for hits; i = inactive; ? = inconclusive; nt = no result given; [ ] = another dose, or the depositor's remark. Unless noted, calls follow the shape of the dose curve; as a rule, active = well fitted curve in the direction sought with a large enough effect; inconclusive = small, poorly fitted or top-dose-only effect, or another doubt; inactive = no such curve, though single readings can be large; an effect the other way counts as inactive or inconclusive.
SMILES,TDP-43 yeast inh,mIDH1 inhibitor,aSyn yeast inh,LDHA block,FUS yeast rescue,Abeta rescue
Cc1cc(C)c2oc(C(=O)N(Cc3cccc(Cl)c3)C3CCS(=O)(=O)C3)cc(=O)c2c1 (configuration not stated),nt,nt,nt,i,nt,nt
COc1ccc(NC(=O)Nc2ccc(OCc3ccccc3)cc2)cn1,i,i,i,i,i,i
O=C(O)Cc1ccc(NC(=S)Nc2ccc(Br)cc2Cl)cc1,35.5µM,i,i,i,i,i
Cc1ccc(-c2csc(/C=C/c3ccc(C(F)(F)F)cc3)n2)cc1,nt,nt,nt,i,nt,nt
CCN(CC)S(=O)(=O)c1ccc(N2CCOCC2)c(NC(=O)c2ccc(F)cc2)c1,?,i,i,i,i,i
CCOC(=O)c1ccc(/C=C/c2ccccn2)cc1,nt,nt,nt,i,nt,nt
Cc1cc(C)nc(Sc2ncnc3c2oc2ccccc23)n1,22µM,i,i,i,i,i
CC1(C(=O)NCc2ccccc2)Cc2c(-c3ccc4c(c3)OCO4)ccnc2O1 (configuration not stated),18µM,nt,i,i,i,i
Cc1cc(C)c(NC(=O)CS(=O)CC(=O)Nc2ccc(N3CCOCC3)cc2)c(C)c1 (configuration not stated),i,i,i,i,i,i
COc1ccc(C2Nc3cccc(O)c3C(=O)N2Cc2ccccc2)cc1COc1ccc(NC(C)=O)cc1 (configuration not stated),nt,nt,nt,i,11µM,i
CCC(=O)N1c2ccc(S(=O)(=O)N3CCN(c4cc(C)ccc4C)CC3)cc2CC1C (configuration not stated),i,i,i,i,i,i
Cc1cc(NC(=O)c2ccoc2C)ccc1Br,11µM,i,i,i,i,i
CC(C)CC(=O)NC(=S)Nc1ccc(N2CCN(C(=O)c3cccs3)CC2)cc1,18µM,i,i,i,i,i
O=C(CSc1nnc(C2CC2)n1C1CC1)c1c[nH]c(C(=O)N2CCCC2)c1,nt,nt,nt,-32.0,nt,nt
Cc1cc(-c2nc3ccccc3s2)ccc1N,18µM,i,i,i,nt,i
CC1=CC(C)(C)NC(=S)N1C(C)c1ccccc1 (configuration not stated),i,i,i,i,i,10µM
CCOC(=O)CSc1nc2sc(C)c(C)c2c(=O)[nH]1,i,i,i,i,i,i
O=C(O)C1C2C=CC(C2)C1C(=O)NCc1ccc(Cl)c(Cl)c1 (configuration not stated),20µM,i,i,i,i,i
Cc1ccc(C23CC4CC(CC(CC(=O)NC(C)(C)CO)(C4)C2)C3)cc1,35.5µM,i,i,i,i,i
O=C(O)C(c1c[nH]c2ccccc12)N1CCN(Cc2cccc(Cl)c2)CC1 (configuration not stated),nt,nt,nt,i,nt,nt
Clc1ccc(-c2nc3ccc(Br)cn3c2Cc2ccsc2)cc1,35.5µM,nt,i,i,i,i
CCCCCNc1c2c(nc3ccccc13)CC(C)(C)CC2=O,nt,nt,nt,i,nt,nt
O=C(OCc1cccc(C(F)(F)F)c1)c1cc([N+](=O)[O-])ccc1N1CCOCC1,i,i,i,i,i,i
CCOc1ccc(NC(=O)c2nn(Cc3ccccc3)c(=O)c3ccccc23)cc1OCC,nt,nt,nt,i,nt,nt
COc1ccc(NC(=O)c2cc(S(=O)(=O)NCC3COc4ccccc4O3)ccc2F)cc1 (configuration not stated),35µM,i,i,i,?,i
SMILES,TDP-43 yeast inh,mIDH1 inhibitor,aSyn yeast inh,LDHA block,FUS yeast rescue,Abeta rescue
CC(C)CCNC(=S)Nc1ccccc1,nt,nt,nt,i,nt,nt
COc1ccc(-c2cc(C(=O)N3CCN(C(=O)C(=O)N4CCOCC4)CC3)c3ccccc3n2)cc1,nt,nt,nt,i,nt,nt
CCOc1ccc(NS(=O)(=O)c2ccc(NS(C)(=O)=O)cc2)cc1,i,i,i,i,i,i
Cc1cc(NC(=O)c2ccccc2-c2ccccc2)ccc1Br,i,i,i,i,i,13µM
Cc1cccc(N2CCN(C(=O)C3CCN(C(=O)c4cc5sccc5n4C)CC3)CC2C)c1 (configuration not stated),i,i,nt,i,32µM,?
COCC(=O)n1nc(-c2ccco2)nc1NCc1ccccc1Cl,i,nt,nt,i,i,i
COC(=O)c1sc(=S)sc1C(=O)OC,12.6µM,i,?,i,i,i
CCCCc1nc2ccccc2c(NC(=O)CN2CCCC2)c1CCC,i,i,i,-34.8,i,i
CC1CCN(C(=O)CSc2c3c(nc4ccc(Cl)cc24)CCCC3)CC1,?,i,nt,i,i,i
Clc1ccccc1N=C1NN=C(c2cccs2)CS1,11µM,i,i,i,i,i
O=c1c2ccccc2nc(/C=C/c2ccccc2)n1CCc1ccccc1,i,i,i,i,i,i
O=C(/C=C/c1ccc(Br)cc1)NC(=S)NNC(=O)c1ccco1,5.62µM,i,22.4µM,i,i,i
CCC(=O)Nc1ccc(C(=O)N/N=C/c2cccnc2)cc1,i,i,i,i,i,i
O=C(Cn1nnc2sc(-c3ccccc3)cc2c1=O)Nc1cccc(Cl)c1,nt,nt,nt,i,nt,nt
Cc1ccc(OCC(=O)NC(CC(C)C)C(=O)N(C)C)cc1 (configuration not stated),nt,nt,nt,i,nt,nt
O=C(Cn1c(-c2cscn2)nc2ccccc21)Nc1ccc(N2CCCC2=O)cc1,nt,nt,nt,i,nt,nt
Cc1cccc(NC(=S)NC2CCCC2)c1C,i,i,i,i,i,?
CCC(C)NC(=O)Cc1ccc2c(c1)CCCC2 (configuration not stated),nt,nt,nt,i,nt,nt
O=C(Nc1ccccc1NS(=O)(=O)c1cccs1)c1ccc(Cl)cc1[N+](=O)[O-],nt,nt,nt,i,nt,nt
O=C(COc1ccc(Cl)cc1)Nc1ccc2oc(-c3ccccc3F)nc2c1,nt,nt,nt,i,nt,nt

# High-throughput results as filed in PubChem.
